The list is not random: actives were taken first. Their share in the collection is about 4.1%.
hgDAF12 agonist – activates the H. glycines DAF-12 receptor ligand-binding domain; activation, % at 6.8 µM; hit rate 1.8% among 370,000; HEK293 GAL4-hgDAF12 UAS-luciferase reporter, agonist luminescence; normalized to butyrate control;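 active means activation above a cutoff set at the mean of all screened compounds plus 3 SD, cut at about 10% in these data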
ssDAF12 agonist – S. stercoralis DAF-12 activation, primary screen; HEK293 ssDAF-12/GRIP1 lit1-tk-luc reporter, luminescence; % of 3 µM dafachronic acid response; activation, % at 6.8 µM; hit rate 1% among 370,000; AID 652126;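 active means activation above the mean over all tested compounds plus 3 SD, cut at about 0.9% in these data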
DAX1 inh-1 – inhibitors of human orphan nuclear receptor DAX1 (NR0B1); HEK293 Gal4-DAX1 luciferase reporter, luminescence; inhibition, % at 6.75 µM; hit rate 0.99% among 340,000; AID 504766;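 active means inhibition above the mean over all tested compounds plus 3 SD, cut at about 4.2% in these data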;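 further: inhibition shows as a rise in luminescence from relieved DAX1 repression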
Target sequence (P51843 207-470 limits assumed): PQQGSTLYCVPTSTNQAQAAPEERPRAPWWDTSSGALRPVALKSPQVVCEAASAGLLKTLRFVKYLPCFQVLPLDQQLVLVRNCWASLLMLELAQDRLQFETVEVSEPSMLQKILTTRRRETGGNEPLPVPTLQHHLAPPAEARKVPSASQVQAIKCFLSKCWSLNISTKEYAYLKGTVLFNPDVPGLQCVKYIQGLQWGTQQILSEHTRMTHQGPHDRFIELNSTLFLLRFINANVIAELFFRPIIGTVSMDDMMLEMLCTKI
DAX1 inh-2 – inhibitors of DAX1 repression of SF-1 activated StAR promoter; HEK293T StAR-luciferase reporter, SF-1/DAX-1 repression relief; inhibition, % at 6.8 µM; hit rate 1.1% among 370,000; AID 652010;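 active means inhibition above the mean over all tested compounds plus 3 SD, cut at about 3.6% in these data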;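 further: higher inhibition means more luminescence from relief of DAX-1 repression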
hcDAF12 agonist – H. contortus DAF-12 activation, primary screen. HEK293 hcDAF-12 lit1-tk-luc reporter, luminescence; 0% DMSO, 100% Δ7-dafachronic acid. activation, % at 6.8 µM. hit rate 1.4% among 370,000;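 active means activation above the mean of all tested compounds plus 3 SD, cut at about 5.5% in these data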
Hits are given with their value; i = inactive; nt = no result shown.

SMILES | hgDAF12 agonist | ssDAF12 agonist | DAX1 inh-1 | DAX1 inh-2 | hcDAF12 agonist
CC(C)=CCCC1(C)C=Cc2c(c(C)cc3c2[nH]c2cc(O)ccc23)O1 (centres undefined) | i | i | 4.9 | i | i
CSCCC(NC(=O)c1ccco1)C(=O)Nc1ccc(C)cn1 (centres undefined) | i | i | i | 3.8 | i
CC1(c2ccc(OC(F)F)cc2)NC(=O)N(CC(=O)Nc2ccccc2)C1=O (centres undefined) | i | i | i | i | i
Cc1cc(C)c(S(=O)(=O)c2cccc(C)c2C)c(=O)[nH]1 | i | i | i | i | i
FCCCOc1ccc(-c2ccnc3ncnn23)cc1 | i | i | 5.2 | i | i
CCOc1ccc(-c2csc(NC(=O)CSCC(=O)O)n2)c2ccccc12 | i | i | i | i | i
Cc1cnc(C(=O)Nc2ccc(C(C)C)cc2)cn1 | 12 | i | i | i | i
COc1ccc2c(c1)S/C(=C\C(=O)c1ccncc1)N2C | 12 | i | i | i | i
CCCS(=O)(=O)NC(=O)C1(C)CCN(C(=O)c2cc(C)oc2C)C1 (centres undefined) | i | i | nt | i | i
O=C(Nc1ccc(F)cc1)c1cc2ccccc2o1 | i | 1.6 | 4.3 | i | 6.5
CCOC1=C2CN(S(=O)(=O)c3ccc(C)cc3)[C@H](c3ccccc3)C[C@@H]2N(S(=O)(=O)c2ccc(C)cc2)[C@H](c2ccccc2)C1 | i | i | nt | i | i
Oc1ccc(Br)cc1-c1cc(-c2ccccc2F)[nH]n1 | i | i | i | i | 5.8
CC(C)C1=NN(C(=O)c2ccccc2)C(O)(C(C)(C)C)C1 (centres undefined) | 12 | i | i | i | i
COc1ccc(C2CC(c3ccccc3C)n3nc(N)nc3N2)cc1 (centres undefined) | i | i | 5.1 | i | i
CNS(=O)(=O)c1ccc(CNC[C@H]2O[C@@H](n3ccc(N)nc3=O)[C@H](O)[C@@H]2O)cc1 | i | i | 4.6 | i | i
COc1ccc(C2CC(=O)C(c3cccc(C)c3)=CN2Cc2ccccc2)cc1 (centres undefined) | i | i | nt | i | i
O=C1CCC(C(=O)OCC(=O)c2c[nH]c3ccccc23)=NN1 | i | i | i | i | 5.6
COC(=O)c1cc(C2(c3c[nH]c4ccccc34)CCN(C(=O)OC(C)(C)C)CC2)n2ccccc12 | i | i | nt | i | i
COc1cccc(NC(=O)c2csc3c2CCCC3)c1 | 11 | i | i | i | i
CSCCC(NC(=O)c1ccco1)C(=O)NC1CCC(C)CC1 (centres undefined) | i | i | i | 3.7 | i
COCc1[nH]nc2c1C(c1cccc(C(F)(F)F)c1)NC2=O (centres undefined) | i | i | nt | i | i
CCN(CC)c1nc(-c2ccccc2)ncc1S(=O)(=O)c1ccc(C)cc1 | i | i | i | i | i
CN1CCN(NC(=O)c2cc(-c3cccc(Cl)c3)nc3ccccc23)CC1 | i | i | i | i | i
Nc1cc2sc(-c3ccc(C(=O)O)cc3)nc2cc1Cl | i | i | i | i | i
Cc1nn(-c2ccc(F)cc2)c(C)c1CN1CCN(CCC(C)C)C(CCO)C1 (centres undefined) | i | i | i | i | i
SMILES | hgDAF12 agonist | ssDAF12 agonist | DAX1 inh-1 | DAX1 inh-2 | hcDAF12 agonist
CC(=O)c1ccc(NS(=O)(=O)c2ccc(N/C=C/C(=O)c3ccc(F)cc3)cc2)cc1 | i | i | i | i | i
CC(=O)c1ccc(NC(=O)CN2c3cccc4cccc(c34)S2(=O)=O)cc1 | i | i | 6.0 | i | i
CC1=NN(C(N)=S)C(=O)C1N=Nc1c(C)n(C)n(-c2ccccc2)c1=O (centres undefined) | i | i | i | i | i
CC(=O)Nc1ccc2c(c1)[nH]c(=O)c1ccccc12 | i | i | 4.6 | i | i
Cc1noc(NS(=O)(=O)c2ccc(N/C=C\C(=O)c3cccs3)cc2)c1C | i | i | i | i | i
COC(=O)Cc1c(OC)ccn(CCc2c[nH]c3ccccc23)c1=O | i | i | i | 4.0 | i
CCn1c(CNC(=O)Cc2ccc(OC)cc2)n[nH]c1=S | i | i | i | 4.1 | i
Cc1ccsc1/C=N\NC(=O)c1n[nH]c2c1CCC2 | i | 1.0 | i | i | 6.0
COc1ccc(CC(=O)NNC(=O)c2nn(Cc3ccccc3)c(=O)c3ccccc23)cc1OC | i | i | 5.1 | i | i
CCC(=O)N1CCCC(C)(C(=O)Nc2ccc(OC(F)F)cc2)C1 (centres undefined) | i | i | nt | i | i
C=CCNC(=O)CCc1nnc(C2(c3ccc(Cl)cc3)CCC2)o1 | 12 | i | i | i | i
Cc1ccc(C2CCC3(CCC(=O)N3CCOC(=O)Nc3ccc(Br)cc3)CC2)cc1 (centres undefined) | i | i | nt | i | i
C[C@@H]1[C@@H](O)C[C@@]2(C[C@H](O)c3cc(Cl)ccc3O2)O[C@H]1c1ccccc1Cl | i | i | nt | i | i
CCC(C)(C)C(=O)Nc1nnc(CCc2ccccc2)s1 | 11 | i | 4.7 | i | i
CCC(=O)Nc1nc2ccc3sc(C)nc3c2s1 | i | i | i | i | i
O=C(Nc1ncc(Cc2cccc(Cl)c2Cl)s1)C1CCCO1 (centres undefined) | i | i | i | i | i
Cc1cccc(OCC(=O)N=Nc2c(O)[nH]c3ccc([N+](=O)[O-])cc23)c1 | i | i | nt | i | i
O=C(COC(=O)c1ccc(F)cc1)NCCc1ccc(F)cc1 | i | i | i | i | i
COC(=O)C12C=C3CC(c4ccc(C(F)(F)F)cc4)=C3C(=O)N1Cc1[nH]c3ccccc3c1C2 (centres undefined) | i | i | nt | i | i
O=c1c(Cc2c(F)cccc2Cl)c(O)ccn1CCCn1ccnc1 | i | i | 4.3 | i | i
CCC(=O)N/C(=N/c1nc(C)cc(C)n1)Nc1ccccc1 | i | i | i | i | i
Cc1ccc2[nH]c(=O)c(C3C(C#N)=C(N)Oc4c3ccc3cccnc43)cc2c1 (centres undefined) | i | 1.1 | i | i | i
Cc1nnc(-c2cccc(C(F)(F)F)c2)nc1N1CCOCC1 | i | i | i | 4.3 | i
CC(C)Cc1cc(C(=O)Nc2cccnc2)no1 | i | i | i | 4.4 | i
Cc1cccc(-c2nsc(SCC(=O)NCc3ccco3)n2)c1 | i | i | i | i | i
SMILES | hgDAF12 agonist | ssDAF12 agonist | DAX1 inh-1 | DAX1 inh-2 | hcDAF12 agonist
COc1ccc(NC(=O)COC(=O)Cn2cnc3ccccc3c2=O)c(OC)c1 | i | i | i | i | i
Cc1ccc(S(=O)(=O)NC2=C(N3CCN(Cc4ccccc4)CC3)C(=O)c3ccccc3C2=O)cc1 | i | i | 5.3 | i | i
Cc1ccc(/C=N/NC(=O)C2(C)CC2(Br)Br)cc1 (centres undefined) | i | 2.0 | i | i | i
CNC(=O)c1cc2c(cn1)[nH]c1ccccc12 | i | i | i | 3.7 | i
COc1ccc(-c2nc3ccccn3c2C=O)cc1 | i | i | i | i | 5.7
CCN(Cc1nc(-c2cccc(Cl)c2)no1)CC1CCCO1 (centres undefined) | i | i | i | i | i
COc1ccc(Nc2nc(-c3cccs3)cs2)c(OC)c1 | i | 1.1 | 4.9 | i | i
C(=C\c1ccccc1)/CN1CCN(C(c2cc3ccccc3o2)c2nnnn2Cc2ccccc2)CC1 (centres undefined) | i | i | nt | i | i
CCOC(=O)N1CCN(C(=O)CSc2nnc(Cn3c(=O)sc4ccccc43)n2C)CC1 | i | i | i | i | i

Screens deposited in PubChem BioAssay by The Scripps Research Institute Molecular Screening Center.
